What all share (settings): mRNA level, 48 h; actives raise or lower the signal
Read-out in assay [1]: Cyclin D1 (CCND1), CCND1 (gene 595)
The experiment in a line: LTEA_HepaRG_CCND1: Life Technologies and Expression Analysis (LTEA) Assay for Cyclin D1 (CCND1) using HepaRG (AID 2283451).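 As to AC50: TaqMan qRT-PCR transcript level normalised to ACTB GAPDH and POLR2A housekeeping genes.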 In short, it runs like this: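 Differentiated human HepaRG cells in serum-free induction medium were exposed 48 h to eight half-log concentrations up to 100 uM in 0.5% DMSO; mRNA quantified by TaqMan qRT-PCR, normalized to ACTB, GAPDH, POLR2A, fitted bidirectionally versus DMSO.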

Read-out in assay [2]: catalase (CAT), CAT (gene 847)
Kind of assay: LTEA_HepaRG_CAT: Life Technologies and Expression Analysis (LTEA) Assay for catalase (CAT) using HepaRG (AID 2283452).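 As to AC50: TaqMan qRT-PCR signal normalized to ACTB GAPDH and POLR2A housekeeping genes.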 The method in brief:
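HepaRG cells in serum-free induction medium, 0.5% DMSO vehicle, exposed 48 h in duplicate over 8 half-log concentrations from 100 uM. CAT mRNA measured by qRT-PCR, normalized to ACTB, GAPDH, POLR2A; bidirectional fit versus DMSO.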

Read-out in assay [3]: flavin-containing dimethylaniline monooxygenases 3 (FMO3), FMO3 (gene 2328)
The experiment in a line: LTEA_HepaRG_FMO3: Life Technologies and Expression Analysis (LTEA) Assay for flavin-containing dimethylaniline monooxygenases 3 (FMO3) using HepaRG (AID 2283453). The method in brief:
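Differentiated HepaRG cells in serum-free induction medium, exposed 48 h in duplicate to 8 half-log concentrations up to 100 uM in 0.5% DMSO. FMO3 mRNA by qRT-PCR, normalized to ACTB, GAPDH, POLR2A; bidirectional fit vs DMSO.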

Read-out in assay [4]: Cytochrome P450 (CYP1A1), CYP1A1 (gene 1543)
Kind of assay: LTEA_HepaRG_CYP1A1: Life Technologies and Expression Analysis (LTEA) Assay for Cytochrome P450 (CYP1A1) using HepaRG (AID 2283454). In short, it runs like this: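 Differentiated HepaRG cells in serum-free induction medium were exposed in duplicate for 48 h to eight half-log concentrations up to 100 uM in 0.5% DMSO. CYP1A1 mRNA was quantified by TaqMan qRT-PCR, normalized to ACTB, GAPDH and POLR2A.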

Read-out in assay [5]: CFLAR gene, CFLAR (gene 8837)
The experiment in a line: LTEA_HepaRG_CFLAR: Life Technologies and Expression Analysis (LTEA) Assay for CFLAR gene using HepaRG (AID 2283455). In short, it runs like this:
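Differentiated HepaRG cells in serum-free induction medium were exposed 48 h in duplicate to eight half-log concentrations up to 100 uM in 0.5% DMSO; mRNA measured by TaqMan qRT-PCR, normalized to ACTB, GAPDH, POLR2A; bidirectional fitting versus DMSO.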

Read-out in assay [6]: Forkhead box O1 (FOXO1), FOXO1 (gene 2308)
Kind of assay: LTEA_HepaRG_FOXO1: Life Technologies and Expression Analysis (LTEA) Assay for Forkhead box O1 (FOXO1) using HepaRG (AID 2283456). The method in brief:
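Differentiated HepaRG cells, in serum-free induction medium with 0.5% DMSO, exposed 48 h in duplicate to 8-point half-log series from 100 uM. FOXO1 mRNA measured by TaqMan qRT-PCR, normalized to ACTB, GAPDH, POLR2A; bidirectional fit versus DMSO.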

Read-out in assay [7]: growth arrest and DNA damage 45 (GADD45A), GADD45A (gene 1647)
The experiment in a line: LTEA_HepaRG_GADD45A: Life Technologies and Expression Analysis (LTEA) Assay for growth arrest and DNA damage 45 (GADD45A) using HepaRG (AID 2283458). The method in brief:
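Cells plated and cultured 48 h, switched to serum-free induction medium, then dosed for 48 h (100 uM top, half-log dilutions, 0.5% DMSO). RNA was isolated and transcript measured by Fluidigm qRT-PCR.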

Read-out in assay [8]: Forkhead box O3 (FOXO3), FOXO3 (gene 2309)
Kind of assay: LTEA_HepaRG_FOXO3: Life Technologies and Expression Analysis (LTEA) Assay for Forkhead box O3 (FOXO3) using HepaRG (AID 2283459). In short, it runs like this: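 Differentiated human HepaRG cells, 48 h post-plating, exposed in duplicate for 48 h in serum-free induction medium; 8-point half-log series from 100 uM in 0.5% DMSO. FOXO3 mRNA by TaqMan qRT-PCR, normalized to ACTB/GAPDH/POLR2A; bidirectional fit versus DMSO.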

Read-out in assay [9]: growth arrest and DNA damage 45 (GADD45B), GADD45B (gene 4616)
Kind of assay: LTEA_HepaRG_GADD45B: Life Technologies and Expression Analysis (LTEA) Assay for growth arrest and DNA damage 45 (GADD45B) using HepaRG (AID 2283461). The method in brief: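 Differentiated HepaRG cells, plated 48 h then switched to serum-free induction medium, were exposed 48 h in duplicate to eight half-log concentrations from 100 uM in 0.5% DMSO; mRNA quantified by qRT-PCR, normalized to ACTB/GAPDH/POLR2A, bidirectional fit versus DMSO.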

Read-out in assay [10]: ABC Transporter (ABCB11), ABCB11 (gene 8647)
Kind of assay: LTEA_HepaRG_ABCB11: Life Technologies and Expression Analysis (LTEA) Assay for ABC Transporter (ABCB11) using HepaRG (AID 2283463). In short, it runs like this: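 Differentiated human HepaRG cells in serum-free induction medium, dosed in duplicate for 48 h. Eight-point half-log series from 100 uM in 0.5% DMSO; ABCB11 mRNA by qRT-PCR, normalized to ACTB, GAPDH, POLR2A, fitted bidirectionally versus DMSO.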

Read-out in assay [11]: ABC Transporter (ABCC2), ABCC2 (gene 1244)
Kind of assay: LTEA_HepaRG_ABCC2: Life Technologies and Expression Analysis (LTEA) Assay for ABC Transporter (ABCC2) using HepaRG (AID 2283464). The method in brief: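 HepaRG cells were plated 48 h, switched to serum-free induction medium, then exposed in duplicate for 48 h to 8 concentrations (top 100 uM, half-log steps, 0.5% DMSO). ABCC2 mRNA was measured by qRT-PCR normalized to ACTB/GAPDH/POLR2A; bidirectional fitting versus DMSO.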

Read-out in assay [12]: Broad substrate specificity ATP-binding cassette transporter ABCG2 (Homo sapiens) (UniProt Q9UNQ0)
The experiment in a line: LTEA_HepaRG_ABCG2: Life Technologies and Expression Analysis (LTEA) Assay for ABC Transporter (ABCG2) using HepaRG (AID 2283465). In short, it runs like this:
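Differentiated HepaRG cells were exposed for 48 h in serum-free induction medium to 8 half-log concentrations, top 100 uM, in 0.5% DMSO. ABCG2 mRNA was measured by qRT-PCR, normalized to ACTB, GAPDH and POLR2A, with bidirectional fitting versus DMSO.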

Read-out in assay [13]: ATP-citrate lyase (ACLY), ACLY (gene 47)
The experiment in a line: LTEA_HepaRG_ACLY: Life Technologies and Expression Analysis (LTEA) Assay for ATP-citrate lyase (ACLY) using HepaRG (AID 2283466). In short, it runs like this: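 Differentiated HepaRG cells exposed 48 h in serum-free induction medium to eight half-log concentrations up to 100 uM in 0.5% DMSO, duplicates. Transcript measured by Fluidigm TaqMan qRT-PCR, normalized to ACTB, GAPDH, POLR2A; bidirectional fit versus DMSO.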

Read-out in assay [14]: Peroxisomal acyl-coenzyme A oxidase 1 (ACOX1) gene, ACOX1 (gene 51)
Kind of assay: LTEA_HepaRG_ACOX1: Life Technologies and Expression Analysis (LTEA) Assay for Peroxisomal acyl-coenzyme A oxidase 1 (ACOX1) gene using HepaRG (AID 2283467). The method in brief:
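HepaRG cells, plated 48 h then switched to serum-free induction medium, were exposed in duplicate for 48 h to 8-point half-log concentrations up to 100 uM in 0.5% DMSO. ACOX1 mRNA was measured by qRT-PCR, normalized to ACTB/GAPDH/POLR2A, and fitted bidirectionally versus DMSO.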

Read-out in assay [15]: Alkaline Phosphatase, Placental (ALPP) gene, ALPP (gene 250)
The experiment in a line: LTEA_HepaRG_ALPP: Life Technologies and Expression Analysis (LTEA) Assay for Alkaline Phosphatase, Placental (ALPP) gene using HepaRG (AID 2283468). In short, it runs like this:
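Differentiated human HepaRG cells were plated and cultured 48 h, then exposed in duplicate for 48 h in serum-free induction medium to eight half-log concentrations from 100 uM in 0.5% DMSO. ALPP mRNA was measured by TaqMan qRT-PCR, normalized to ACTB, GAPDH, POLR2A.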

Read-out in assay [16]: Bcl-2 (BAD) gene, BAD (gene 572)
The experiment in a line: LTEA_HepaRG_BAD: Life Technologies and Expression Analysis (LTEA) Assay for Bcl-2 (BAD) gene using HepaRG (AID 2283469). The method in brief:
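Differentiated HepaRG cells were exposed in duplicate in 0.5% DMSO for 48 h to eight-point half-log concentrations up to 100 uM. BAD mRNA was measured by Fluidigm TaqMan qRT-PCR, normalized to ACTB, GAPDH and POLR2A, and fitted bidirectionally against DMSO.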

Read-out in assay [17]: Bcl-2 (BAX) gene, BAX (gene 581)
Kind of assay: LTEA_HepaRG_BAX: Life Technologies and Expression Analysis (LTEA) Assay for Bcl-2 (BAX) gene using HepaRG (AID 2283470). The method in brief:
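HepaRG (human liver), 48 h exposure, duplicate wells. 8-pt curve, half-log from 100 uM, 0.5% DMSO. BAX transcript by TaqMan qRT-PCR; ACTB/GAPDH/POLR2A normalization; gain or loss vs DMSO baseline.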

Read-out in assay [18]: ABC Transporter (ABCB1), ABCB1 (gene 5243)
The experiment in a line: LTEA_HepaRG_ABCB1: Life Technologies and Expression Analysis (LTEA) Assay for ABC Transporter (ABCB1) using HepaRG (AID 2283460). The method in brief: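 HepaRG cells exposed in duplicate for 48 h in serum-free induction medium to eight half-log concentrations up to 100 uM in 0.5% DMSO. ABCB1 mRNA quantified by qRT-PCR, normalised to ACTB, GAPDH and POLR2A; fitted bidirectionally versus DMSO.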

Activity calls are given as the source filed them. The calls were made as follows: active = hit-call score of the fitted dose curve at least 0.9, where 1 is the maximum; inactive = score below 0.9.

Sequence of Broad substrate specificity ATP-binding cassette transporter ABCG2 (Homo sapiens) (Q9UNQ0 whole entry, looked up): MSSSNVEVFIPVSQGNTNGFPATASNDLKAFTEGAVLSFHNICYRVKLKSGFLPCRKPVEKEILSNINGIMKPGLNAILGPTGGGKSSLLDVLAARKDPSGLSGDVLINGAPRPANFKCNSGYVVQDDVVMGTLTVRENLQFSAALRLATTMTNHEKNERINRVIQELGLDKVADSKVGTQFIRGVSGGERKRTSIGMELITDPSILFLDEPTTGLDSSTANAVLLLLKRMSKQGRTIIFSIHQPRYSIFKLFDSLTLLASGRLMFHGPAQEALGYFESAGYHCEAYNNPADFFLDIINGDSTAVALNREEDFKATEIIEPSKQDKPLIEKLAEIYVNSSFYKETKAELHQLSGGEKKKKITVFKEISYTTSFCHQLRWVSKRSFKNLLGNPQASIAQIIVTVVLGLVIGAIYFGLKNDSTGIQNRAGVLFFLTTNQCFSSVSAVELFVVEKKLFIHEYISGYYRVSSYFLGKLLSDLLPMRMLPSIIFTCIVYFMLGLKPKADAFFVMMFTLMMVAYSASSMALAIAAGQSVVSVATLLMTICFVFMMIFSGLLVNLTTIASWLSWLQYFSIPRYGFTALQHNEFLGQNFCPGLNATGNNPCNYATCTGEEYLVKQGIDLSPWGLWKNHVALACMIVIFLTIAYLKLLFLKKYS

As to `Cc1ccc(N)c(N)c1`, the molecule was classed as inactive in assay [1], in assay [2], in assay [3], in assay [5], in [6] and in assay [7]. Besides, the outcome in assay [8], in assay [9], in assay [10], in [11], in assay [12] and in assay [13] was inactive. For the same molecule, the result in [14], in assay [15], in [16] and in assay [17] was inactive. Also, the AC50 in assay [4] was 40.2 µM (active).

Regarding `OCCOCCO`, the outcome in assay [1], in assay [2], in [3], in assay [4], in assay [5] and in [6] was inactive. The result in assay [8], in assay [18], in [9], in [10], in [11] and in assay [12] was inactive. The molecule was classed as inactive in [13], in assay [14], in assay [15], in [16] and in [17].

Turning to `CCC[CH2][Sn]([Cl])([CH2]CCC)[CH2]CCC`, the AC50 was 81.2 µM (active) in assay [1]; 1.66 µM (active) in [2]; 2.31 µM (active) in assay [3]; 2.35 µM (active) in assay [4]; 4.12 µM (active) in assay [5]; 18.8 µM (active) in [6]. The AC50 in [7] was 50 µM (active); in assay [18] it was 3.21 µM (active); in [10], 2.06 µM (active); in assay [11] it was 3.8 µM (active); in assay [12], 1.49 µM (active); in assay [14] it was 3.11 µM (active). In addition, the AC50 was 3.79 µM (active) in assay [15] and 1.72 µM (active) in assay [17]. Further, the outcome in assay [8], in [13] and in [16] was inactive.

Regarding `Clc1ccccc1Cl`, the molecule was called inactive in [1], in [2], in [3], in assay [4], in assay [5] and in [6]. The molecule was classed as inactive in assay [8], in assay [9], in [10], in assay [11], in [12] and in assay [13]. The result in [14], in assay [15], in assay [16] and in [17] was inactive.

Broadly, the AC50 is the midpoint of the concentration-response curve, whichever way the signal moves.

(Values after PubChem BioAssay (EPA / NIEHS).)
